From PubChem BioAssay (NCATS)
Results filed as inconclusive are left out. Active and inactive are the calls of the source. Unless noted, calls follow the shape of the dose curve; as a rule, active = well fitted curve in the direction sought with a large enough effect; inconclusive = small, poorly fitted or top-dose-only effect, or another doubt; inactive = no such curve, though single readings can be large; an effect the other way counts as inactive or inconclusive.

Assays:
[1] = qHTS profiling for inhibitors of Plasmodium falciparum (HB3) proliferation (AID 743324); conditions: Plasmodium falciparum HB3 blood-stage proliferation; at 28.7 µM (top of the series) unless noted;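 also: 100% = DMSO vehicle wells and 0% = artemisinin-treated control wells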
Method in brief: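 P. falciparum HB3 grown in erythrocytes (0.3% parasitemia, 2.5% hematocrit final) with compound for 72 h at 37 C, 5% CO2. Parasite DNA detected by SYBR Green after saponin/triton lysis overnight; normalized to 0.29 uM artemisinin and DMSO.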

[2] = qHTS profiling of the MIPE4 collection as inhibitors of Plasmodium falciparum (3D7) proliferation (AID 743344; call rule not given here;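 also: scaled between DMSO vehicle wells and 0.29 µM artemisinin as full inhibition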); conditions: P. falciparum 3D7 in erythrocytes, SYBR Green DNA fluorescence, 72 h; at 28.5 µM (top of the series) unless noted
Method in brief: (§1)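 Erythrocytes infected with P. falciparum (0.3% parasitemia, 2.5% hematocrit) incubated with compounds 72 h at 37 C, 5% CO2. Lysis with saponin/Triton buffer containing SYBR Green I, overnight at room temperature in the dark; DNA fluorescence (485/535 nm) normalised to 0.29 uM artemisinin and DMSO.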

[3] = qHTS profiling of the MIPE4 collection as inhibitors of Plasmodium falciparum (DD2) proliferation (AID 743345; call rule not given here); conditions: P. falciparum Dd2 in erythrocytes, SYBR Green DNA, 72 h; at 28.5 µM (top of the series) unless noted
Method in brief: as §1

[4] = qHTS profiling of the MIPE4 collection as inhibitors of Plasmodium falciparum (DD2) proliferation (Rep 2) (AID 743346; call rule not given here); conditions: P. falciparum Dd2 in erythrocytes, SYBR Green DNA, 72 h; at 28.5 µM (top of the series) unless noted
Method in brief: as §1

[5] = qHTS profiling of the MIPE4 collection as inhibitors of Plasmodium falciparum (HB3) proliferation (AID 743347; call rule not given here;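 also: plate controls were DMSO vehicle wells for no effect and artemisinin wells for full effect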); conditions: P. falciparum HB3 in erythrocytes, SYBR Green DNA, 72 h; at 28.5 µM (top of the series) unless noted
Method in brief: as §1

[6] = High-throughput drug toxicity screening in the BPDCN cell line Gen2.2 (AID 1224824; call rule not given here;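 also: cells exposed to compounds for 48 h before reading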); conditions: Gen2.2 BPDCN cells; at 45.8 µM (top of the series) unless noted
Method in brief: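 Readout is ATP luminescence from Gen2.2 cells after two days of drug exposure in serum-containing medium at 37 °C. Values express percent activity, with vehicle defining full signal and 9.2 uM bortezomib defining zero.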

[7] = High-throughput drug toxicity screening in the BPDCN cell line Cal-1 (AID 1224825; call rule not given here); conditions: Cal-1 BPDCN cell viability, qHTS; at 45.8 µM (top of the series) unless noted
Method in brief: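 Exponentially growing Cal-1 cells, 500 per well in phenol red-free RPMI with 10% FBS, were exposed to compounds for 48 h at 37 °C, 5% CO2. Viability was read by CellTiter-Glo luminescence and normalised to DMSO (100%) and 9.2 uM bortezomib (0%).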

[8] = qHTS assay for measurement of the activity of small molecule inhibitors on Zika virus induced Caspase-3 activity in human iPSC derived neural progenitor cells (hNPCs) (AID 1224857); also: % of control where 0% means no effect; nearly all actives have a fitted effect of over 65% in size
Method in brief: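 In medium with heparin 2 ug/ml and cyclopamine 2 uM, hNPCs (350 cells/well) received compound for one hour and then Zika virus at 2 FFU/cell; caspase activity was measured by Caspase-Glo 3/7 luminescence 6 h post-infection.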

[9] = qHTS assay for measurement of the activity of small molecule inhibitors on Zika virus induced Caspase-3 activity in human astrocytoma cells (AID 1224859);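 also: plate controls were ZIKV-infected untreated cells for no effect and uninfected cells for full effect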
Method in brief: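 A cell-based luminescent caspase-3/7 assay used SNB-19 cells infected with ZIKV (2 FFU/cell) for 6 h following 1 h compound pretreatment.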

[10] = qHTS Screen of the MIPE 4.0 Collection Against Ewings Sarcoma (RDES) (AID 1259252); also: nearly all actives have a fitted effect of over 35% in size; also: potency is read from the fitted curve at half-maximal effect
Method in brief: (§2)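 Measured: ATP luminescence (CellTiter-Glo) 10 min after reagent addition, following 48 h drug treatment. Relative luciferase units converted to percent activity, with no-cell wells as full and DMSO wells as zero inhibition.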

[11] = qHTS Screen of the MIPE 4.0 Collection Against Ewings Sarcoma (TC71) (AID 1259253); also: potency is read from the fitted curve at half-maximal effect; nearly all actives have a fitted effect of over 40% in size
Method in brief: as §2

[12] = qHTS Screen of the MIPE 4.0 Collection Against Ewings Sarcoma (TC32) (AID 1259256); also: nearly all actives have a fitted effect of over 45% in size; also: potency is read from the fitted curve at half-maximal effect
Method in brief: as §2

[13] = Identifying Small Molecule Inhibitors of Pancreatic Cancer Stem Cells (Panc1, Spheroid) (AID 1259359);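 also: potency is read from the fitted curve at half-maximal effect; compound exposure lasted 48 h before reading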
Method in brief: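 Adherent (2D) versus sphere (3D) formats; spheres generated 14 d in SCM beforehand. Compound transferred by pin tool after 4 h, 48 h incubation, CellTiter-Glo endpoint.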

[14] = Identifying Small Molecule Inhibitors of Pancreatic Cancer Stem Cells (A278, Adherent) (AID 1259361); also: nearly all actives have a fitted effect of over 35% in size
Method in brief: (§3)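 After a 4 h attachment period, compounds were pinned into wells and cultures held 48 h under standard incubator conditions. Viability was then measured as CellTiter-Glo luminescence following 10 min at room temperature.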

[15] = qHTS Screen of the MIPE 4.0 Collection Against Ewings Sarcoma (EW8) (AID 1259255);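 also: 100% = DMSO-treated cells and 0% = medium-only wells without cells; nearly all actives have a fitted effect of over 35% in size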
Method in brief: as §2

[16] = Identifying Small Molecule Inhibitors of Pancreatic Cancer Stem Cells (SN12C, Adherent) (AID 1259358);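 also: potency is read from the fitted curve at half-maximal effect; cell survival measured after 48 h of compound exposure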
Method in brief: as §3

Structure (SMILES) | remaining proliferation (% of control), lower = more inhibition [1] | parasite growth, % of DMSO control [2] | parasite growth remaining, % of DMSO control (lower = more inhibition) [3] | parasite growth, % of control (lower = inhibition) [4] | growth, % of control [5] | cell viability, % of control (lower = more cytotoxic) [6] | viability (% of control) [7] | Potency [8] | Potency [9] | Potency [10] | Potency [11] | Potency [12] | Potency [13] | IC50 (viability decrease) [14] | Potency [15] | Potency [16]
Cc1ccc(C(=O)N(CCCN)[C@@H](c2nc3cc(Cl)ccc3c(=O)n2Cc2ccccc2)C(C)C)cc1 | 0.0585% | 4.61% | 7.03% | 13.3% | 6.88% | 4.1% | 3.23% | inactive | inactive | 0.0017 µM (active) | 0.0019 µM (active) | inactive | 0.003 µM (active) | 0.0047 µM (active) | – | –
CC1C(=O)OC2C(O)C34C5CC(C(C)(C)C)C36C(OC(=O)C6O)OC4(C(=O)O5)C12O (stereo not given) | – | 93.4% | 94.5% | 85.6% | 83.4% | 158% | 16.8% | inactive | inactive | 13.2 µM (active) | 14.8 µM (active) | inactive | – | – | – | –
CN(C)CCOc1ccc(C(=C(CCCl)c2ccccc2)c2ccccc2)cc1 | – | – | – | – | 27% | 103% | 111% | inactive | inactive | 1.66 µM (active) | 3.72 µM (active) | – | – | – | inactive | –
COc1cc2nccc(Oc3ccc(NC(=O)Nc4cc(C)on4)c(Cl)c3)c2cc1OC | 11.5% | 7.24% | 22.7% | 27.3% | 3.73% | 52.1% | 13% | inactive | inactive | 2.35 µM (active) | 2.64 µM (active) | 2.96 µM (active) | – | – | – | 16.6 µM (active)
Cc1ccc(NC(=O)Nc2cc(C(F)(F)F)ccc2F)cc1Nc1ccc2c(c1)NC(=O)C2=Cc1ccc[nH]1 | – | 8.05% | 14.1% | 21.7% | 10.9% | 4.16% | 2.92% | inactive | inactive | 23.5 µM (active) | 26.4 µM (active) | 26.4 µM (active) | – | – | – | –
Cc1cc(CS(=O)(=O)c2ccccc2)cc(OCc2ccc(CN3CCC[C@H]3CO)cc2)c1 | – | 33.1% | 30.3% | 18.8% | 66.2% | 318% | 76.3% | inactive | inactive | 20.9 µM (active) | 20.9 µM (active) | 20.9 µM (active) | – | – | – | –
COc1ccc(-c2oc3c(CC=C(C)C)c(O)cc(O)c3c(=O)c2O)cc1 | – | 4.59% | 9.79% | 11.9% | 4.42% | 188% | 45.1% | inactive | inactive | 14.8 µM (active) | 18.7 µM (active) | 23.5 µM (active) | – | – | – | –
CC(C)c1onc(-c2c(Cl)cccc2Cl)c1COc1ccc(C=Cc2cccc(C(=O)O)c2)c(Cl)c1 | – | 60.6% | 94.1% | 53.3% | 67.3% | 76.8% | 107% | inactive | inactive | inactive | 18.7 µM (active) | – | – | – | inactive | –
